Reference: PubChem BioAssay AID493036 (Sanford-Burnham Center for Chemical Genomics, 2011)
Hit rate of the full screen: of about 330,000 compounds, about 560 (0.17%) were called active.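 How the source made its calls: active means activation at or above 40% of the spot to cytoplasm intensity ratio, with at least 20 cells analyzed; inconclusive means wells under 20 cells, flagged as cytotoxic or low count; inactive means the rest.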 The entries come from a sample that favours actives as a whole.

How the values were obtained:
[1] = agonists of human NTR1, primary screen, imaging, U2OS cells, beta-arrestin-GFP, high content (AID 493036); details: NTR1-U2OS beta-arrestin-GFP spot imaging, agonist mode; measured here: cell count, cytotoxicity flag; at 20 µM;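 on activation: 0% = DMSO without peptide and 100% = 100 nM NTR1 peptide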
[2] = target: Neurotensin receptor type 1 (Homo sapiens) (UniProt P30989); test: as above; details: NTR1-U2OS beta-arrestin-GFP spot imaging, agonist mode; at 20 µM; stronger effect = higher value
Neurotensin receptor type 1 (Homo sapiens), sequence (P30989 whole entry, looked up): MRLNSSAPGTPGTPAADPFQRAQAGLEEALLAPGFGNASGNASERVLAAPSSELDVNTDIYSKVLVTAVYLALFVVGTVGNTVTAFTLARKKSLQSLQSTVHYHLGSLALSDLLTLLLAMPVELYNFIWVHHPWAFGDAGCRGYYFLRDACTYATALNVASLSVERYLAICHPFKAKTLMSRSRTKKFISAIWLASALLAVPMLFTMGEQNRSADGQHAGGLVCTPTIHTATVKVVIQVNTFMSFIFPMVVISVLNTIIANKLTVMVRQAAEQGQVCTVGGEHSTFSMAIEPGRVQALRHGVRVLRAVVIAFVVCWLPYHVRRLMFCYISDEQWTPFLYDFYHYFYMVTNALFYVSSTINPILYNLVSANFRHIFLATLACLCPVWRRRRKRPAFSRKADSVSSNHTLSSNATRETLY

| SMILES | cell count [1] | activation [2] |
| --- | --- | --- |
| O=C(Nc1ccncc1)c1ccc(Cl)c([N+](=O)[O-])c1 | 85 cells | -0.2% (inactive) |
| CCOc1ccc(NC(=O)N2CC=C(n3c(=O)[nH]c4ccccc43)CC2)cc1 | 42 cells | 0.4% (inactive) |
| CC(C)(C)c1nnc(N/N=C/c2ccc(O)cc2)n(N)c1=O | 60 cells | 1.1% (inactive) |
| Cc1ccc(N(C(=O)c2sc(C)nc2C)C(C(=O)NC(C)(C)C)c2ccncc2)cc1 (configuration not stated) | 32 cells | -0.4% (inactive) |
| COc1ccc([C@H]2CC(=O)C=C(c3ccc(C)cc3)C2)cc1 | 62 cells | 3.1% (inactive) |
| CCN(CC)S(=O)(=O)c1ccc(Cl)c(C(=O)NC(C)C(c2cccs2)N2CCCC2)c1 (configuration not stated) | 57 cells | 0.4% (inactive) |
| CC(Sc1nn(-c2ccc(Cl)cc2)c(=S)s1)C(=O)NCC1CCCO1 (configuration not stated) | 67 cells | -1% (inactive) |
| C#CCCOC(=O)N1C2=NC(C(=O)OC)=C(C(=O)OC)[C@@H]3N(C)c4ccc(OC)cc4[C@]23C[C@H]1C(=O)OC | 67 cells | 1.9% (inactive) |
| Fc1ccccc1CNC(=S)Nc1ccc(Cl)cc1 | 48 cells | 2.3% (inactive) |
| O=C(/C=C/c1ccc(Cl)c([N+](=O)[O-])c1)c1cccnc1 | 51 cells | 50% (active) |
| O=C(CN1CCCSc2ccccc21)N1CCN(S(=O)(=O)c2ccccc2)CC1 | 62 cells | 0% (inactive) |
| CCOc1ccc2sc(NS(=O)(=O)c3ccc(N)cc3)nc2c1 | 62 cells | 2.8% (inactive) |
| CCOCCCNC(=S)Nc1ccc2nc(N3CCN(CC)CC3)cc(C)c2c1 | 73 cells | -2% (inactive) |
| CCOc1ccc(N(CC(=O)Nc2ccccc2F)S(=O)(=O)c2c(C)[nH]c(=O)[nH]c2=O)cc1 | 61 cells | -0.8% (inactive) |
| Cc1ccc(C(C)NC(=O)Cn2nc(C)c([N+](=O)[O-])c2C)cc1 (configuration not stated) | 54 cells | 3.1% (inactive) |
| O=[N+]([O-])/C=C/c1ccc2c(ccn2Cc2ccccc2)c1 | 87 cells | 87.3% (active) |
| COc1ccc(OC)c(NC(=O)c2cnn(-c3ccccc3Cl)c2NC(=O)c2ccco2)c1 | 62 cells | 4.9% (inactive) |
| COc1ccc(C(C[N+](=O)[O-])n2nc(C)cc2C)cc1 (configuration not stated) | 64 cells | 47.9% (active) |
| COc1ccc(N2CCN(S(=O)(=O)c3ccc4c(c3)N(C(C)=O)CCO4)CC2)cc1 | 59 cells | 1.4% (inactive) |
| CCCCCCCCCCOC(=O)Cn1c(COc2cccc(OC)c2)[n+](C)c2ccccc21 | 71 cells | 69.3% (active) |
| O=C(Cn1ncc(N2CCCC2)c(Br)c1=O)c1ccc(Cl)cc1 | 53 cells | 2.8% (inactive) |

| SMILES | cell count [1] | activation [2] |
| --- | --- | --- |
| CC1CCN(S(=O)(=O)c2ccc3c(ccn3CC(=O)O)c2)CC1 | 71 cells | 0.7% (inactive) |
| O=S(=O)(c1ccccc1)N1CN(Cc2ccc(F)cc2)c2nc3ccccc3nc21 | 40 cells | 0.8% (inactive) |
| CCOc1ccc(CN2CCN(Cc3c[nH]c4ccccc34)CC2)cc1 | 62 cells | 0.2% (inactive) |
| COc1cccc(OCc2nnc3n2N=C(c2ccccc2)C(CC(=O)O)S3)c1 (configuration not stated) | 51 cells | 0.6% (inactive) |
| CC(C)c1ccccc1OCC(O)CN(CC(O)COc1cccc2ccccc12)C(C)C (configuration not stated) | 48 cells | 46.1% (active) |
| COc1ccc(OC)c(S(=O)(=O)n2c([N+](=O)[O-])cnc2C)c1 | 68 cells | 0.5% (inactive) |
| CC(C)Cn1c(CCC(=O)O)ccc1-c1cccs1 | 50 cells | -0.5% (inactive) |
| O=C(CS(=O)(=O)c1ccc(C(F)(F)F)cn1)NNC(=O)c1ccccc1 | 55 cells | -1% (inactive) |
| COCc1cc(=O)[nH]c(-c2ccc(C(F)(F)F)cc2)n1 | 62 cells | -0.3% (inactive) |
| COC(c1ccccc1)c1nnc(CCC(=O)N2CCN(CCOc3ccccc3)CC2)o1 (configuration not stated) | 37 cells | 0.7% (inactive) |
| COc1ccc(C(C(=O)NC2CCCCC2)N(C(=O)CCl)c2ccccc2Cl)cc1 (configuration not stated) | 35 cells | 7.8% (inactive) |
| CCn1c(Cc2cccs2)nnc1SCC(=O)c1ccc(C)cc1 | 56 cells | 0.5% (inactive) |
| O=C(OCC(O)C(O)COC(=O)c1ccccc1)c1ccccc1 (configuration not stated) | 68 cells | 0% (inactive) |
| CCOC(=O)CSC1=C(C#N)C(c2ccco2)C(C(=O)OCc2ccccc2)=C(C)N1 (configuration not stated) | 51 cells | 41.1% (active) |
| CCOc1ccc(C(C)C)cc1S(=O)(=O)n1nc(C)cc1C | 43 cells | 0.1% (inactive) |
| O=C1CN(C(=O)c2ccccc2F)C(c2ccc(F)cc2)c2cc(F)ccc2N1 (configuration not stated) | 89 cells | 0% (inactive) |
| O=C(CCc1ccccc1Cl)Nc1ccc(S(=O)(=O)Nc2nccs2)cc1 | 42 cells | 1.9% (inactive) |
| O=C(OCC(=O)N1CCCC1=O)c1cc(S(=O)(=O)N2CCOCC2)ccc1Cl | 45 cells | -0.7% (inactive) |
| COc1ccc(C2CC(=O)C=C(NCC3CCCO3)C2)cc1 (configuration not stated) | 92 cells | -3.9% (inactive) |
| O=C(/C=C/c1ccc(Cl)cc1Cl)c1cccnc1 | 71 cells | 29.2% (inactive) |
| CCOC(=O)CN1CC23C=CC(O2)C(C(=O)Nc2ccc(F)cc2)C3C1=O (configuration not stated) | 46 cells | -1.6% (inactive) |

| SMILES | cell count [1] | activation [2] |
| --- | --- | --- |
| CC(OC(=O)CN1C(=O)COc2ccccc21)C(=O)NCc1ccc(F)cc1 (configuration not stated) | 51 cells | 0.8% (inactive) |
| COc1ccccc1NC(=O)C1CCN(C(=O)c2ccc(C(C)(C)C)cc2)CC1 | 46 cells | -0.5% (inactive) |
| O=C1C2N=NN(CC(=O)N3N=C(c4cccc5ccccc45)CC3c3ccccc3)C2C(=O)N1c1ccccc1 (configuration not stated) | 87 cells | 2.9% (inactive) |
| CCCCCCCC(=O)NC(Nc1ccccc1OC)C(Cl)(Cl)Cl (configuration not stated) | 50 cells | 2.7% (inactive) |
| CCCCCCCCCCOC(=O)Cn1c(COc2ccc(C)cc2)[n+](C)c2ccccc21 | 48 cells | 28.5% (inactive) |
| Cc1ccc2c(c1)C(O)(CC(=O)c1cccc(-n3cccc3)c1)C(=O)N2 (configuration not stated) | 57 cells | 1.6% (inactive) |
| O=C(Nc1ccc(F)c([N+](=O)[O-])c1)C1CCCO1 (configuration not stated) | 58 cells | -0.8% (inactive) |
| CC1=C(C(=O)Nc2ccccc2)C(c2cccs2)C(C#N)=C(SCC#N)N1 (configuration not stated) | 63 cells | 0.8% (inactive) |
| O=C(Oc1ccccc1C(=S)N1CCCCC1)c1cc([N+](=O)[O-])cc([N+](=O)[O-])c1 | 41 cells | 0.8% (inactive) |
| O=C(COC(=O)C1CC2C=CC1C2)Nc1ccccc1 (configuration not stated) | 55 cells | -0.8% (inactive) |
| Cc1ccc(S(=O)(=O)NNC(=O)/C=C/c2cccc(F)c2)cc1 | 75 cells | 0% (inactive) |
| Cc1ccccc1C(=O)Nc1cccc(-c2nnc(SCC(=O)O)n2C)c1 | 57 cells | 1.7% (inactive) |
| CC(C)CC1(C(=O)NCc2ccccn2)C=CCN1C(=O)c1ccccc1 (configuration not stated) | 56 cells | -0.1% (inactive) |
| O=C(CCNS(=O)(=O)c1cccs1)N1CCN(c2ccc(F)cc2)CC1 | 42 cells | -0.5% (inactive) |
| CN(C)S(=O)(=O)N1CCN(c2ccc([N+](=O)[O-])cc2)CC1 | 47 cells | 0% (inactive) |
| CCCCC[C@@H]1C=C(C(=O)O)[C@H](c2ccc(C#N)cc2)N1S(=O)(=O)c1ccc(C)cc1 | 52 cells | 7.1% (inactive) |
| O=C(Nc1cc(Cl)ccc1N1CCOCC1)c1ccc(N2CCCC2=O)cc1 | 53 cells | -1.6% (inactive) |
| Cc1ccc(NC(=O)[C@H](Cc2ccccc2)NC(=O)C2CCNCC2)cc1 | 66 cells | -0.1% (inactive) |
| Cc1cc(S(=O)(=O)NCc2ccccn2)c(Cl)cc1Cl | 75 cells | 0.3% (inactive) |
| COc1ccc(C)cc1-n1nnnc1SCC(=O)c1cc(C)n(Cc2ccco2)c1C | 88 cells | 2.5% (inactive) |
| CC(C)(CNC(=O)Cc1ccc(Cl)cc1Cl)N1CCOCC1 | 59 cells | -2.3% (inactive) |

| SMILES | cell count [1] | activation [2] |
| --- | --- | --- |
| CCN(CCNC(=O)C1=C(C)C(=O)OC12CCC(C)CC2)c1ccccc1 (configuration not stated) | 64 cells | 3.9% (inactive) |
| Oc1ccccc1C1=NN(c2ccccc2)C(c2ccccc2)C1 (configuration not stated) | 102 cells | 48.9% (active) |
| CCCC(C(=O)NC1CCCC1)N(C(=O)Cn1nnc(-c2ccc(C)o2)n1)c1cccc(O)c1 (configuration not stated) | 48 cells | 0.6% (inactive) |
| O=C1N(Cc2ccc3c(c2)OCO3)c2ccccc2C1(O)c1c[nH]c2ccccc12 (configuration not stated) | 56 cells | 5.6% (inactive) |
| COc1ccc(C2=NN(c3ccccc3)C(c3cccs3)C2)cc1 (configuration not stated) | 44 cells | 1.2% (inactive) |
| Cc1ccc2nc3c(cc(C(=O)NCCc4ccccc4)c(=N)n3CC3CCCO3)c(=O)n2c1 (configuration not stated) | 47 cells | 0.1% (inactive) |
| CCC(C)Sc1nc2c(c(=O)[nH]c(=O)n2C)n1CC(O)COc1cccc2ccccc12 (configuration not stated) | 51 cells | 4.1% (inactive) |
| CCN(C(=O)CSc1ncnc2c1cnn2-c1ccccc1)C1CCS(=O)(=O)C1 (configuration not stated) | 39 cells | -0.3% (inactive) |
| CC1=C(C(=O)OCc2ccccc2)C(c2ccco2)n2ncnc2N1 (configuration not stated) | 52 cells | -3.8% (inactive) |
| CCCC(=O)Nc1ncnc2c1ncn2[C@@H]1O[C@@H]2OP(=O)(O)OC[C@H]2[C@H]1OC(=O)CCC | 60 cells | 1.1% (inactive) |
| CCCCCCCCCCCCN1C(=O)CSC1c1cccnc1 (configuration not stated) | 45 cells | 11.6% (inactive) |
| Cc1cc(/C=C2/SC(=O)N(CC(=O)OC(C)C)C2=O)c(C)n1C | 60 cells | 0.9% (inactive) |
| Cc1nn(CC(=O)Nc2ccc(C#N)cc2)c(C)c1[N+](=O)[O-] | 65 cells | 0.3% (inactive) |
| CCOC(=O)c1cnc2c(c(C)nn2CC)c1Cl | 47 cells | 2.2% (inactive) |
| Cc1cc(C)c(NC(=O)C[N+](C)(C)CC(O)COc2cccc3ccccc23)c(C)c1 (configuration not stated) | 43 cells | -1.1% (inactive) |
| Nc1c(C(=O)Nc2ccc3c(c2)OCCO3)nnn1Cc1ccccc1 | 53 cells | 0.3% (inactive) |
| COc1ccccc1C(=O)Nn1cnnc1 | 66 cells | -0.3% (inactive) |
| CCC/C(C)=N\Nc1nc2c(c(=O)n(C)c(=O)n2C)n1C | 58 cells | 0.3% (inactive) |
